Each structure is given as a SMILES string. The whole screen tested about 280,000 compounds, of which about 540 (0.19%) were called active. Where a call stands in place of a potency, no number is given. Inconclusive results (about 2%) are left out. Calls come from the whole dose curve; as a rule, active = well fitted activation curve with a large enough effect; inconclusive = small, poorly fitted or top-dose-only effect; inactive = flat fitted curve, though single readings scatter. The sample as a whole holds a higher share of actives than the screen did.
Potency is the fitted concentration of half-maximal effect.

A short description of the test: Quantitative High-Throughput Screen for Regulators of Epigenetic Control. Note: nearly all actives have a fitted effect of over 60% in size. The settings on record: murine LDR cells, GFP reporter derepression, 30 h; series mostly up to 53.9 µM. A digest of the protocol:
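Murine LDR cells bearing a silenced CMV-driven GFP reporter were exposed to compound for 30 h at 37 C. After PBS washes, GFP-positive cells (20-120 um objects) counted by laser-scanning microplate cytometry.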
On to `O=C1NCC(=O)N(Cc2ccccc2)/C1=C/c1ccccc1`, for which the Potency result was “inactive”.
For `Cc1ccccc1C(=O)Nc1nnc(S(=O)(=O)N(C)c2ccc(Cl)cc2)s1` the value was “inactive”; for `CCCCCCc1ccc(O)cc1O`, “inactive”; for `O=C(Cn1nc(Cc2cccnc2)c2ccccc2c1=O)N1CCN(c2ccccc2F)CC1`, “inactive”.
For `COCCCNC(=O)c1ccc(NC(=O)c2nsc3ccccc23)cc1` the value was “inactive”; for `COc1cc(N2CCCC2)c(OC)cc1/C=C(/C#N)c1cccc(Br)c1`, 3.55 µM (active); for `Cc1cc(C(=O)Nc2cccc(C(F)(F)F)c2)c2c(C)nn(-c3cccc(F)c3)c2n1`, “inactive”.
As for `Cc1ccccc1C(=O)Nc1sc2c(c1C(=O)N1CCC(C)CC1)CCCC2`, the Potency entry was “inactive”.
For `CC1CCC(N2CC(=O)N(CCC3=CCCCC3)C(c3ccc(F)cc3)C2=O)CC1` (centres undefined) the value was “inactive”; for `Cc1ccc2c(N)c(C(=O)c3ccccc3)sc2n1`, “inactive”.
Turning to `CN(C)c1nc(=Nc2cccc(Cl)c2)ss1`, the Potency is 1.12 µM (active).
For `Cc1cccc(CCNC(=O)c2ccc3c(c2)nc2n3CCC(C)C2)c1` (centres undefined) the value was “inactive”; for `O=C(NCc1ccc2c(c1)CCN2C(=O)c1ccccc1)c1ccccc1`, “inactive”.
For `CCc1ccc(NC(=O)c2nn(-c3ccc(C)cc3)c(=O)n(C)c2=O)cc1` the value was “inactive”; for `COc1cccc(CNC(=O)C(=O)NCC(c2cccs2)S(=O)(=O)c2ccccc2)c1` (centres undefined), “inactive”.
For `COc1ccc(-n2nnc(-c3nsc(NC(=O)c4ccc(C)c(C)c4)n3)c2C)cc1Cl` the value was “inactive”; for `Nc1ccc2c3c(cccc13)C(=O)NC2=O`, 17.8 µM (active).
Take `CCc1cc2c(cc(C(=O)OC)n2Cc2nc(-c3ccc(C)cc3)oc2C)s1`: the Potency result was “inactive”.
For the compound `Cc1cccc(N2CCN(c3c(CN4CCCC4)c(=O)oc4ccccc34)CC2)c1C`, the Potency entry is “inactive”.
For `Cc1ccc(/C=N/NC(=S)Nc2cccc(S(=O)(=O)N(C)C)c2)o1` the value was 3.98 µM (active); for `Cc1cccc(NC(=O)CSc2nnc(CNC(=O)c3cccc(C)c3)n2-c2ccccc2)c1`, “inactive”; for `Cc1ccc2nc(/C(C#N)=C/c3ccccc3F)[nH]c2c1`, “inactive”.
For `CC(=O)Nc1cccc(Oc2cc(C#N)c(C#N)cc2N2CCOCC2)c1` the value was “inactive”; for `Cc1ccc(SCC(=O)Nc2ccc3oc(-c4ccccc4F)nc3c2)cc1`, “inactive”.
For `Cc1ccc(-c2cnc(NCc3ccc(C(C)C)cc3)n2C)cc1` the value was “inactive”; for `CCCCNc1ccc(-c2nc(-c3ccncc3)no2)cc1[N+](=O)[O-]`, “inactive”; for `COc1ccc(S(=O)(=O)c2c(Nc3cccc(Cl)c3)sc(C(=O)c3ccccc3)c2N)cc1`, “inactive”.
For `COc1ccc(-c2onc(C)c2C)cc1S(=O)(=O)NCCc1ccccc1`, the Potency entry is “inactive”.
For `CC(C)c1ccc2oc(-c3cc(NC(=O)c4cccs4)ccc3Cl)nc2c1` the value was “inactive”; for `CCOCCCNC(=O)c1c(NC(=O)Cc2coc3c(C)c(C)ccc23)sc2c1CCC2`, “inactive”; for `Cc1ccccc1-n1nnc2c(=O)oc3ccccc3c21`, 15.8 µM (active).
For `Cc1ccc(NC(=O)c2cc(S(=O)(=O)NCCC3=CCCCC3)ccc2F)cc1C` the value was “inactive”.
Take `Cc1c(-c2nsc(NC(=O)c3cccc(Cl)c3)n2)nnn1-c1ccccc1C(F)(F)F`: the Potency entry was “inactive”.
For `COc1ccc(OCCCn2c(C)nc3cc(C)c(C)cc32)cc1` the value was “inactive”; for `O=C(CSc1oc(-c2ccco2)nc1S(=O)(=O)c1ccc(Cl)cc1)c1ccccc1`, “inactive”.
With `Cc1ccc2nc(/C(C#N)=C/c3ccc(-c4ccc(C(=O)OC(C)C)cc4)o3)[nH]c2c1`, the Potency is 1.41 µM (active).
In the case of `CCN1/C(=C/C(=S)Nc2ccccc2)Sc2ccccc21`, the Potency result was “inactive”.
For `Cc1cccc(C(CC(=O)NCC2(c3ccccc3)CCCC2)c2ccccc2)c1O` (centres undefined) the value was “inactive”; for `CCOc1ccc(CNCc2c(C(=O)O)c(C)n(Cc3cccc(OC)c3)c2C)cc1OC`, “inactive”; for `CCCn1c2ccccc2c2cnn(CC(=O)NCCCOC(C)C)c(=O)c21`, “inactive”.
For `O=C(COc1ccc(Cl)cc1)N(Cc1ccco1)Cc1ccco1` the value was “inactive”.
For `COc1ccc(CNc2nc(-c3ccc(Cl)cc3)nn2S(=O)(=O)c2ccc(C)cc2)cc1`, the Potency entry was “inactive”.
For `Cc1ccc(-c2cc(C(=O)N/N=C/C=C/c3ccco3)c3ccccc3n2)cc1C` the value was “inactive”.
For `COc1cccc(N=C2SC(C(=O)Nc3cccc(Cl)c3)CC(=O)N2C)c1` (centres undefined) the value was “inactive”; for `CCCCOc1ccc(CN2C(=O)C(=O)c3cc(Br)cc(C)c32)cc1OC`, “inactive”.
For `COc1cccc(C(=O)c2sc3nc(-c4ccccc4)cc(C(F)(F)F)c3c2N)c1` the value was 1.58 µM (active); for `CCN1/C(=C\c2ccc3ccccc3[n+]2CC)Sc2cc(C)ccc21`, 0.562 µM (active).
Take `O=C(NC1CCN(Cc2ccccc2)CC1)c1ccc(Cn2c(=O)c3ccccc3n(Cc3cccc(F)c3)c2=O)cc1`: the Potency entry was “inactive”.
For `Cc1c(Cl)cccc1NC(=O)N1CCN(C(=O)c2nsc3ccccc23)CC1` the value was “inactive”.
For `COc1cccc(C(=O)Nc2ccc(-c3cc(C(F)(F)F)nn3-c3ccccc3)cc2)c1` the value was “inactive”; for `Cc1ccc(Cl)cc1N(C)C(=O)C1CCCN(c2ncnc3onc(-c4ccc(F)cc4)c23)C1` (centres undefined), “inactive”; for `CC(C)(C)c1ccc(S(=O)(=O)N2CCN(C(=O)c3cc(-c4ccc(Br)cc4)n[nH]3)CC2)cc1`, “inactive”.
As to `COc1ccc(Nc2ncc3c(n2)CCN(C(=O)OC(C)(C)C)C3)cc1`, the Potency result is “inactive”.
For `N#Cc1c(-c2ccc(F)cc2)cc(C2CC2)nc1SCC(=O)c1cccs1` the value was 10 µM (active).
For `CC1=C(C(=O)N2CCN(c3cccc(C(F)(F)F)c3)CC2)C2(CCCCC2)OC1=O` the value was “inactive”; for `CCOC(=O)CNC(=O)c1cc2c(=O)n3cccc(C)c3nc2s1`, “inactive”.
For `CCOc1ccc(NC(=O)c2cc3c(=O)n(Cc4cccs4)ccc3nc2C)cc1` the value was “inactive”; for `COc1ccc(C(=O)Nc2cccc(C(=O)OCc3cc(=O)n4c5c(sc4n3)CCCC5)c2)cc1`, “inactive”.
For `Cc1oc(-c2ccccc2F)nc1CN1CCC(C(=O)NCCc2ccc(Cl)cc2)CC1`, the Potency result is “inactive”.
In the case of `CC1Cc2cc(S(=O)(=O)CCC(=O)Nc3ccc(F)c(Cl)c3)ccc2N1C(=O)C1CC1` (centres undefined), the Potency result is “inactive”.
As to `CCOC(=O)CC1C(=O)NCCN1C(=O)COc1ccc(Br)cc1C` (centres undefined), the Potency result is “inactive”.
For `COc1ccc(C(=O)CSc2nc(C)cc(C)n2)cc1[N+](=O)[O-]` the value was “inactive”.
For `CCOC(=O)c1c(C)nc2c(c1C)c(=O)oc1ccccc12`, the Potency entry was “inactive”.
Turning to `Cc1ccc(S(=O)(=O)N(CC(=O)Nc2ccc(Cl)cc2Cl)c2ccccc2C)cc1`, the Potency entry was “inactive”.
For `Cc1ccc(NC(=O)CN2c3ccccc3S(=O)(=O)c3ccccc32)cc1F` the value was “inactive”; for `CNC(=S)NNC(=O)c1oc2nc(-c3ccccc3)cc(-c3ccco3)c2c1N`, 15.8 µM (active); for `CCOC(=O)c1c(C)[nH]c(CCC(=O)Nc2ccc(OC)c(OC)c2)c1C`, “inactive”.
For `O=C(CN1C2=NCCN2c2ccccc21)c1cccs1` the value was “inactive”; for `CCOC(=O)C1CCCN(S(=O)(=O)c2cc(-c3cc(C)no3)ccc2OC)C1` (centres undefined), “inactive”; for `O=C(Nc1ccc2nc(SCC(=O)N3CCCc4ccccc43)sc2c1)c1ccc(F)cc1`, “inactive”.
For `CC(C)(C)OC(=O)N1CCC(c2c(C(=O)N3CCN(c4cccc(Cl)c4)CC3)cnn2-c2cccc(Cl)c2)CC1` the value was “inactive”.
On to `Nc1c(C(=O)c2cccs2)sc2nsc(SCCN3CCCCC3)c12`, for which the Potency was 3.55 µM (active).
On to `Cc1nn(C)cc1N1C(=O)c2cccc3c(N)ccc(c23)C1=O`, for which the Potency entry was “inactive”.
For `Cc1ccc(-n2c3nc(=O)[nH]c(=O)c-3cc3c(Cl)cccc32)cc1` the value was “inactive”; for `Fc1ccc(-n2ncc3c(Nc4ccc(Oc5ccccc5)cc4)ncnc32)cc1`, “inactive”.
For `O=C(Nc1c(-c2ccc(F)cc2)nc2ccccn12)c1cccc(F)c1` the value was “inactive”; for `OCc1cnc(SCc2ccc(F)cc2)n1Cc1ccc(F)cc1`, “inactive”; for `CC(=O)c1ccc(NC(c2ccc(F)cc2)c2nnc(-c3ccccc3)o2)cc1` (centres undefined), “inactive”.
For the compound `COc1ccc(Br)cc1/C=N/n1c(C)nnc1C`, the Potency result is “inactive”.
Take `Cc1ccc2nc(-c3ccncc3)cc(C(=O)Nc3ccc4c(c3)OCCO4)c2c1`: the Potency entry is “inactive”.
`Cc1cc2oc(C(=O)N(Cc3ccc(Cl)cc3)Cc3ccco3)c(C)c2cc1Cl`: the Potency result is “inactive”.
For `CCCCCCc1cc2cc(-c3nnc(-c4ccccc4)o3)c(=O)oc2cc1O` the value was 1.78 µM (active); for `O=C(Nc1ccc(Br)cc1)c1cc2nc(-c3ccccc3)cc(-c3ccccc3)n2n1`, “inactive”.
For `CCn1c(/C=C/c2ccc([N+](=O)[O-])o2)nc2ccccc2c1=O`, the Potency is 3.55 µM (active).
For the compound `COc1ccc(OC)c(NC(=O)C2CCCN(S(=O)(=O)c3ccc4c(c3)CCCC(=O)N4)C2)c1` (centres undefined), the Potency result was “inactive”.
Consider `O=C(N/N=C/C=C/c1ccco1)c1cccs1`, for which the Potency is 17.8 µM (active).
For `Cc1ccc(NC(=O)c2ccc(CN3CC(=O)N4CCCCC4C3=O)cc2)c(Cl)c1` (centres undefined) the value was “inactive”; for `CCCCCn1c(=O)[nH]c2cc(C(=O)Nc3ccc(F)cc3)ccc2c1=O`, “inactive”; for `CCS(=O)(=O)c1ncc(N(Cc2ccc(F)cc2)Cc2ccco2)c(C(=O)Nc2cc(C)ccc2C)n1`, “inactive”.
For `CC(C)(C)c1ccc(C(=O)Nc2ccc3c(c2)CCCN3C(=O)c2cccs2)cc1` the value was “inactive”.
For `CC(C)(C)c1ccc(OCC(=O)N2CCC(c3nc4ccccc4s3)CC2)cc1` the value was “inactive”; for `Cc1c(Cl)cccc1NC(=O)Cn1cc(C(=O)c2cccs2)c2ccccc21`, “inactive”.
For `CCOC(=O)c1c(C)oc2ccc(N(C(=O)c3ccncc3)S(=O)(=O)c3ccc(CC)cc3)cc12`, the Potency entry was “inactive”.
For `COc1ccccc1CN1CCC(CNC(=O)c2cnn(-c3ccccc3Cl)c2C2CCN(C(=O)OC(C)(C)C)CC2)CC1` the value was “inactive”; for `CC(C)(C)c1ccc(C(=O)NCC(c2ccc(Cl)cc2)N2CCOCC2)cc1` (centres undefined), “inactive”.
For `CCN1CCN(CCCNC(=O)c2ccc3c(c2)sc2nc(-c4ccc(OC)cc4)cn23)CC1` the value was “inactive”; for `Fc1ccc(Nc2nc(SCc3ccccc3Cl)nc3ccccc23)cc1`, “inactive”.
For `CCN1C(=O)c2cccc3c(N)ccc1c23` the value was “inactive”; for `O=C(Nc1ccncc1)c1cc(-c2ccccn2)nc2ccc(Br)cc12`, “inactive”.

(Values after PubChem BioAssay AID1865 (National Center for Advancing Translational Sciences (NCATS), 2009).)
